Data from ChEMBL document CHEMBL4513216, “Probing the Open Global Health Chemical Diversity Library for Multistage-Active Starting Points for Next-Generation Antimalarials” (ACS Infect Dis, 2020).
Hit rate of the full screen: of about 69,000 compounds, about 8,600 (12%) showed an effect of 50% or more. This excerpt belongs to a sample that is enriched for strong results.

system: Plasmodium berghei; assay: Screen against P. berghei liver stage (PbLuc), transformed with Luciferase, at 10uM; format: functional, HepG2; settings: tested at 10 uM

SMILES | INHIBITION
Cc1nn(C)c(C)c1-c1ccc(=O)n(C(C)C(=O)NCc2ccco2)n1 (configuration not stated) | 15.7%
Cc1n[nH]c(C)c1-c1c(C#N)c(N)nc2c1CCc1[nH]ccc1-2 | 39.7%
COc1ccc(OC)c(Sc2ncccc2C(=O)NCC2CC2)c1 | 23.3%
CNc1cc(N2CCCC2CNCc2cccs2)ncn1 (configuration not stated) | 36.8%
CC(C)NC(=O)COc1cccc(-c2nc(C(C)C)no2)c1 | 26.8%
Cc1cnn(CC2CN(Cc3cccc(OCC(N)=O)c3)CCO2)c1 (configuration not stated) | -2.4%
CCc1nc(C2CCCN2C(=O)c2cc3c(s2)CCC3)no1 (configuration not stated) | 7.08%
CN1CCN(CC2CC2)C(=O)c2cnc(N3CCCC3)nc21 | 11%
O=C(N[C@@H]1CN(Cc2ccccc2)C[C@@H]2CCCO[C@@H]21)C1CC1 | 6.38%
CC(C)CCN1CCN(C(=O)c2ccc(=O)[nH]n2)CC1 | 47%
CN1CCCN(c2ccc(F)cc2CNC(=O)c2cccnc2)CC1 | -12.2%
Cc1noc(NC(=O)c2cccc(Br)c2)n1 | 88.2%
Cc1cc(N2Cc3cnn(CCO)c3C2)nc(-c2ccccc2)n1 | -81.1%
CN1CCN(C2CCN(CCOc3ccccc3)CC2)C1=O | 40.2%
CCc1ccc(C(C)NC(=O)CN(C)Cc2ccc(C)o2)cc1 (configuration not stated) | -27%
Cc1cc(N2CCN(C(=O)[C@@H]3C[C@H]4C=C[C@@H]3C4)CC2)cc(C)n1 | -1.84%
Cn1c2c(c(=O)n1C)CN(C(=O)c1cccc(F)c1)CCC2 | 46.6%
COc1cc(F)ccc1NC(=O)NCCNC(=O)OC(C)(C)C | 19.1%
Cc1ccc(CN2CCC(n3cc(CN4CCC(O)CC4)nn3)CC2)s1 | 7.43%

SMILES | INHIBITION
CC(C)(C)c1n[nH]c(C2CN(CCc3ccncc3)CCO2)n1 (configuration not stated) | 57.5%
COCCN1CCOCC12CCN(c1nccs1)CC2 | 53.9%
O=C(c1ccco1)N1CCO[C@@H]2CN(c3ccccc3)CC[C@@H]2C1 | 84.7%
CN(C)c1ncccc1CNS(=O)(=O)c1ccc(C(N)=O)cc1 | -3.2%
Cn1cccc1C(=O)NC[C@H]1C[C@@H]2CN(C(=O)c3ccno3)C[C@H]2O1 | 42.3%
CC(Cn1cccn1)NCc1nc(-c2ccccc2Cl)no1 (configuration not stated) | 25.1%
CCOCC1CN(S(=O)(=O)c2ccccc2)Cc2nccn2C1 (configuration not stated) | 34%
CCc1cccc(NC(=O)N2CCn3cnc(COC)c3C2)c1 | -2.35%
CCCc1nnc(N2CCC3(CCC(=O)N(C)C3)CC2)o1 | 47.2%
CC(=O)N1CCO[C@@H]2CN(C(=O)NCc3ccccc3)CC[C@@H]2C1 | 51.2%
O=C(CC1=CSC2=NCCCN12)N1CCCCC1c1cccc(F)c1 (configuration not stated) | 32.3%
CC(C)N1CCC2(CCCN(Cc3ccc(F)cc3)C2=O)C1 (configuration not stated) | 70.4%
CC(C)c1nnc(NC(=O)N(C)Cc2ccc(C(N)=O)cc2)s1 | 22.5%
O=C(c1ccc(Cl)cc1)N1CCC(N2CCCCC2=O)CC1 | 27.5%
CC(C)N1CC(C(=O)NCc2ccc(S(=O)(=O)N(C)C)cc2)CC1=O (configuration not stated) | 6%
COc1ccc(CN2CCc3c(CNC(=O)CC#N)nn(C)c3C2)cc1 | 29.8%
O=C(C[S+]([O-])Cc1cccc(F)c1)NC1CCCC1 (configuration not stated) | 54.4%
COc1ccnc(N2CCCN(c3nc(C4CC4)ns3)CC2)n1 | 77.6%
